Growth data for 16 compounds are collected here from PubChem BioAssay (NCI).

Compounds without any hit were thinned out: in the full panel of roughly 83,000, 20% have a hit.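 Assay: single dose, 48 h. Readout: percent growth (0 = no net growth; negative = cell death). Active: <10.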 Unmarked numbers belong to inactive results. The source made the active and inactive calls.

Among the test systems are T-47D breast; BT-549 breast; MDA-MB-435 melanoma; SW-620 colon; MCF7 breast; HCT-116 colon; HCC-2998 colon; KM12 colon.
What all share (assay): NCI-60 one-dose screen, 48 h (100 = growth as untreated, 0 = no growth, -100 = all killed)
Holding throughout (details): 10 µM unless noted

On to `CCOC(=O)c1c(N)c(C#N)cn1Cc1ccc(Cl)cc1Cl`, for which the growth is 78.3% in the assay with T-47D breast; 81.8% in the assay with BT-549 breast; -7.54% (active) in the assay with MDA-MB-435 melanoma; 44.9% in the assay on SW-620 colon; 59.2% in the assay with MCF7 breast; 64% with HCT-116 colon. The growth is 73% with HCC-2998 colon and 60.1% in the assay with KM12 colon.
On to `O=[N+]([O-])c1ccc(NC(=S)NNC(=S)Nc2ccc(F)cc2)cc1`, for which the growth with T-47D breast is 74.1%; in the assay on BT-549 breast it was 97.1%; with MDA-MB-435 melanoma, 91%; with SW-620 colon, 91.5%; with MCF7 breast, 82%; with HCT-116 colon, 83.7%. The growth was 85.5% with HCC-2998 colon and 80.4% in the assay with KM12 colon.
Regarding `O=C1Nc2cc(Cl)ccc2/C1=C\c1ccc(OCc2ccccc2)cc1`, the growth is 95.7% in the assay with T-47D breast; 101% with BT-549 breast; 99.4% in the assay on MDA-MB-435 melanoma; 99.4% in the assay on SW-620 colon; 61.6% with MCF7 breast; 97.7% in the assay on HCT-116 colon. The growth in the assay on HCC-2998 colon is 102%; with KM12 colon, 95.1%.
Consider `Cc1ccc2c(n1)C(=O)C(Cl)=C(Nc1cccc(C(F)(F)F)c1)C2=O`, for which the growth with T-47D breast was -41.9% (active); with BT-549 breast, 123%; in the assay with MDA-MB-435 melanoma, 71.3%; with SW-620 colon, -0.806% (active); in the assay with MCF7 breast, -54.7% (active); in the assay on HCT-116 colon it was -25.9% (active). Moreover, the growth in the assay on HCC-2998 colon is 108%; in the assay with KM12 colon it was 106%.
With `C#CCOc1cccc(-c2nc(N)nc(Nc3ccccc3SSc3ccccc3Nc3nc(N)nc(-c4cccc(OCC#C)c4)n3)n2)c1`, the growth with T-47D breast was 40.5%; in the assay on BT-549 breast it was 58.8%; with MDA-MB-435 melanoma, 72.7%; in the assay with SW-620 colon, 71.4%; in the assay with MCF7 breast it was 61.2%; in the assay with HCT-116 colon, 45.7%. For the same compound, the growth in the assay on HCC-2998 colon is 94.6%; in the assay with KM12 colon, 3.92% (active).
Consider `CC(C)C(/C=C/c1[nH]ncc1-c1cc(Cl)ccc1O)N1CCOCC1` (stereo not drawn), for which the growth in the assay with T-47D breast was 94.9%; in the assay with BT-549 breast it was 90%; in the assay with MDA-MB-435 melanoma, 95.8%; with SW-620 colon, 98.4%; in the assay with MCF7 breast, 76.8%; in the assay with HCT-116 colon, 89.3%. For the same compound, the growth is 104% with HCC-2998 colon and 99.6% in the assay with KM12 colon.
Consider `O=S(=O)(NCCCNc1nccc(-c2[nH]c(-c3ccccc3)nc2-c2ccc(F)c(O)c2)n1)c1cccc2ccccc12`, for which the growth in the assay with T-47D breast is 51.3%; in the assay with BT-549 breast it was 69.2%; in the assay on MDA-MB-435 melanoma, 36.9%; in the assay on SW-620 colon, 68.9%; in the assay with MCF7 breast, 44.9%; in the assay with HCT-116 colon, 34.6%. The growth is 99% in the assay on HCC-2998 colon and 55.7% in the assay with KM12 colon.
`COC(=O)[C@@H](Cc1c[nH]c2ccccc12)NC(=O)CCCCOc1cc(O)c2c(=O)cc(-c3ccccc3)oc2c1`: the growth in the assay on T-47D breast is 59.7%; in the assay on BT-549 breast, 90.7%; with MDA-MB-435 melanoma it was 91.6%; in the assay with SW-620 colon, 95.8%; in the assay on MCF7 breast, 94.9%; in the assay on HCT-116 colon it was 92.1%. Moreover, the growth was 96.5% with HCC-2998 colon and 95.3% with KM12 colon.
With `O=C(CSc1nc2ccccc2c(=O)n1-c1ccccc1)N/N=C/c1ccc(Oc2ccc(Br)cc2)cc1`, the growth in the assay with T-47D breast is 82.4%; in the assay with BT-549 breast, 73.1%; in the assay on MDA-MB-435 melanoma, 80.8%; in the assay with SW-620 colon it was 29.6%; in the assay on MCF7 breast it was 68.9%; with HCT-116 colon it was 7.81% (active). Further, the growth in the assay with HCC-2998 colon is 87.1%; with KM12 colon, 76.3%.
With `CC1=Cc2ccccc2OC12C=Cc1ccccc1O2` (stereo not drawn), the growth is 81.8% in the assay on T-47D breast; 106% with BT-549 breast; 105% in the assay on MDA-MB-435 melanoma; 101% in the assay on SW-620 colon; 82.6% in the assay with MCF7 breast; 99.3% with HCT-116 colon. The growth with HCC-2998 colon is 99.9%; in the assay with KM12 colon, 97.6%.
Turning to `Cc1ccc(S(=O)(=O)c2nc(-c3ccc(F)cc3)oc2S(C)(=O)=O)cc1`, the growth with T-47D breast is 60.8%; in the assay with BT-549 breast, 43%; in the assay with MDA-MB-435 melanoma, 77.2%; in the assay on SW-620 colon it was -66.3% (active); in the assay with MCF7 breast, 33.6%; in the assay with HCT-116 colon, 36.3%. Besides, the growth is 102% with HCC-2998 colon and 103% with KM12 colon.
Consider `COc1ccc2[nH]cc(-c3nn4cc(-c5ccncc5)nc4s3)c2c1`, for which the growth is 7.81% (active) with T-47D breast; 74.8% in the assay on BT-549 breast; 90.2% with MDA-MB-435 melanoma; 66.3% with SW-620 colon; 11.2% in the assay with MCF7 breast; 52.8% in the assay with HCT-116 colon. For the same compound, the growth in the assay with HCC-2998 colon was 81.4%; in the assay on KM12 colon, 64.1%.
As for `CNC(=O)c1cc(Oc2ccc3c(c2)sc2nc(-c4ccc(N(C)C)cc4)cn23)ccn1`, the growth is 45.2% in the assay with T-47D breast; 36.5% in the assay with BT-549 breast; -37.8% (active) in the assay with MDA-MB-435 melanoma; 27.9% with SW-620 colon; 11.2% in the assay on MCF7 breast; 8.11% (active) in the assay with HCT-116 colon. The growth in the assay on HCC-2998 colon is 0.825% (active); in the assay on KM12 colon, 23.2%.
As for `Cc1ccsc1[C@H]1c2[nH]c3ccccc3c2C[C@H]2C(=O)N(CCCCCCC(=O)NO)CC(=O)N12`, the growth in the assay on T-47D breast was 57.6%; in the assay on BT-549 breast it was 106%; with MDA-MB-435 melanoma, 90.6%; with SW-620 colon, 82.5%; in the assay with MCF7 breast, 50.1%; in the assay with HCT-116 colon it was 68.1%. For the same compound, the growth in the assay on HCC-2998 colon was 88.1%; in the assay with KM12 colon it was 81.1%.
As for `CC(Nc1c(C#N)cnc2ccc(-c3cncc(O)c3)cc12)c1ccccc1` (stereo not drawn), the growth with T-47D breast was 6.53% (active); with BT-549 breast it was -18.3% (active); in the assay with MDA-MB-435 melanoma it was 25.2%; in the assay on SW-620 colon, 10.1%; with MCF7 breast, 0.808% (active); in the assay on HCT-116 colon, 3.68% (active). Also, the growth is 19.5% in the assay with HCC-2998 colon and 4.85% (active) with KM12 colon.
Turning to `CC1=C(SCC(=O)OCCCCCC(C)C)C(=O)c2ccccc2C1=O`, the growth in the assay with T-47D breast is 74.3%; in the assay on BT-549 breast, 94.4%; in the assay on MDA-MB-435 melanoma it was 102%; in the assay with SW-620 colon, 99.3%; with MCF7 breast, 72.1%; in the assay with HCT-116 colon it was 89.7%. The results for the growth in the assay with HCC-2998 colon and in the assay with KM12 colon were 110% and 91.2%, respectively.
